Results filed as inconclusive are left out. Active and inactive are the calls of the source. The calls were made as follows: active = hit-call score of the fitted dose curve at least 0.9, where 1 is the maximum; inconclusive = response in the unintended direction; inactive = score below 0.9.

Sequence of PGR (gene 5241) (P06401 whole entry, looked up): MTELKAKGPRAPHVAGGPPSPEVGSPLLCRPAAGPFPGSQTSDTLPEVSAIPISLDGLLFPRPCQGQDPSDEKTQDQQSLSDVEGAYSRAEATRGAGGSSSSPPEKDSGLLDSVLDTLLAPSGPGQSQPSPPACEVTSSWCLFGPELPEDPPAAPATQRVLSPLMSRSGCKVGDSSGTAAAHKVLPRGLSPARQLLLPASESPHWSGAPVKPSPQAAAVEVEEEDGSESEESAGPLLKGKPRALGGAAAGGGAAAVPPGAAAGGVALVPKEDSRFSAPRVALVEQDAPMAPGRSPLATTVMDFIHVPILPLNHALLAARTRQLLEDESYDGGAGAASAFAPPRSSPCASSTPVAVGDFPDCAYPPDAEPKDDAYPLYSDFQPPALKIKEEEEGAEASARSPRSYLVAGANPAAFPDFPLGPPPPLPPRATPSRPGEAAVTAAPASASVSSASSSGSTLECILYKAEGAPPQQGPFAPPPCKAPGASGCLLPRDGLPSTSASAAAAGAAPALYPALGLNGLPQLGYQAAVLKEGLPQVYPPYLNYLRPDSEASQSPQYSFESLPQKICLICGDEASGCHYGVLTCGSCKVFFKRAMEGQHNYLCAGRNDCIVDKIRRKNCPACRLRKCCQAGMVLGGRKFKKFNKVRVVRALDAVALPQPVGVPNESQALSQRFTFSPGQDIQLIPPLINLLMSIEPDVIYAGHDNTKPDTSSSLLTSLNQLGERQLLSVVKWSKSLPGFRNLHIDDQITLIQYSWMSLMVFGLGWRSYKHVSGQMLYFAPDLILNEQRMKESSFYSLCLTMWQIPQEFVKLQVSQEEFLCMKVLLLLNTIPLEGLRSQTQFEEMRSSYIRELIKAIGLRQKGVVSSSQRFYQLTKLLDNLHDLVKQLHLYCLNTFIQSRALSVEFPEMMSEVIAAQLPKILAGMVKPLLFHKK

This assay has as its target PGR (gene 5241) (UniProt P06401). As to the kind of experiment: TOX21_PR_BLA_Followup_Agonist_ratio: Tox21 HEK293 Progesterone Receptor (PR) Agonism Beta-lactamase Follow-Up Assay, Ratio (AID 2283933). How it is done:
TOX21_PR_BLA_Followup is a secondary assay for specificity for the TOX21_PR_BLA_Agonist assay. To differentiate true PR agonists from cytotoxic substances, this follow up assay is multiplexed with a cell viability assay. The compounds were also tested for auto fluorescence that may interfere with the biological target readout resulting in potential false positives and/or negatives. To identify the compounds that stimulate PR signaling, a PR-UAS-bla GripTite cell line i.e. PR-UAS-bla HEK293T (Invitrogen, Carlsbad, CA, USA) containing a beta-lactamase reporter gene under the control of an UAS response element was used to screen Tox21 10K compound library. The cytotoxicity of the Tox21 compound library against the PR-bla cell line was tested in parallel by measuring the cell viability using CellTiter-Glo assay in the same wells. TOX21_PR_BLA_Followup_Agonist_ratio is an assay readout measuring reporter gene via receptor activity and designed using inducible reporter (beta lactamase induction) detected with GAL4 b-lactamase reporter gene. The signal is derived from the ratio of cleaved (ch2) to uncleaved (ch1) reporter gene substrate used as the measure of target activity.Data from the assay component TOX21_PR_BLA_Followup_Agonist_ratio was analyzed into 1 assay endpoint. This assay endpoint, TOX21_PR_BLA_Followup_Agonist_ratio, was analyzed in the positive analysis fitting direction relative to DMSO as the negative control and baseline of activity. Using a type of inducible reporter, measures of receptor for gain-of-signal activity can be used to understand the reporter gene at the pathway-level as they relate to the gene NR3C3. Furthermore, this assay endpoint can be referred to as a primary readout, because this assay has produced multiple assay endpoints where this one serves a reporter gene function. To generalize the intended target to other relatable targets, this assay endpoint is annotated to the nuclear receptor intended target family, where the subfamily is steroidal.
Assay Protocol: PR-UAS-bla HEK 293T cells were dispensed at 3,000 cells/5 uL of assay medium containing 2% charcoal stripped FBS per well into black wall/clear-bottom 1536-well plates using a Multidrop Combi (ThermoFisher Scientific, Waltham, MA) dispenser. After the assay plates were incubated at a 37C and 5% CO2 for 6hr, 23 nL of compounds dissolved in DMSO, positive controls or DMSO only was transferred to the assay plate by a Pintool station (Kalypsys, San Diego, CA). The plates were incubated at 37C and 5% CO2 for 16hr. Then 1 uL of LiveBLAzer B/G FRET substrate was added using a BioRAPTR FRD (Flying Reagent Dispenser, Aurora Discovery, San Diego, CA). After the plates were incubated at room temperature for 2 hours, fluorescence intensity was measured by an Envision plate reader (PerkinElmer, Shelton, CT).
As for `CC(C)C[C@H](NC(=O)[C@H](Cc1ccccc1)NC(=O)c1cnccn1)B(O)O`, the result was inactive. Usually AC50 stands for the concentration at which the activity in the assay is half-maximal. As for `COC(=O)C1=C(C)NC(COC(N)=O)=C(C(=O)OC(C)C)C1c1cccc(Cl)c1Cl` (stereo not drawn), the half-maximal activity concentration (AC50) is 23 µM (active). Take `CC(C)C[C@H](NC(=O)[C@H](CCc1ccccc1)NC(=O)CN1CCOCC1)C(=O)N[C@@H](Cc1ccccc1)C(=O)N[C@@H](CC(C)C)C(=O)[C@@]1(C)CO1`: the outcome was inactive. On to `CCC(=C(CC)c1ccc(O)cc1)c1ccc(O)cc1`, for which the result was inactive.

As to `Cc1cc(C)c(C=C2C(=O)Nc3ccccc32)[nH]1`, the outcome was inactive. The same measure, in the same setting: then `Oc1ccc(N=Nc2ccccc2)cc1`, with “inactive”. Take `CCn1c2ccccc2c2cc([N+](=O)[O-])ccc21`: the outcome was inactive. `C=C1C(CCl)(CCl)C2(Cl)C(Cl)C(Cl)C1(Cl)C2(Cl)Cl` (stereo not drawn): the outcome was inactive. As for `O=C(Nc1ccc(Cl)c(Cl)c1)C1CC1`, the outcome was inactive. Take `COC(=O)C1=C(C)NC(C)=C(C(=O)OCCN2CCN(C(c3ccccc3)c3ccccc3)CC2)C1c1cccc([N+](=O)[O-])c1` (stereo not drawn): the outcome was inactive. `CC(=O)OCC(=O)[C@@]1(O)CC[C@H]2[C@@H]3CCC4=CC(=O)C=C[C@]4(C)[C@H]3[C@@H](O)C[C@@]21C`: the result was inactive. Take `NC(=O)n1c(O)c(C(=O)c2cccs2)c2cc(Cl)ccc21`: the result was inactive. Regarding `CC(=O)OCC(=O)[C@@]1(O)CC[C@H]2[C@@H]3CCC4=CC(=O)C=C[C@]4(C)[C@@]3(F)[C@@H](O)C[C@@]21C`, the half-maximal activity concentration (AC50) was 16.9 µM (active).
